Data taken from PubChem BioAssay (Tox21).
Results filed as inconclusive are left out. Active and inactive are the calls of the source. Calls come from the whole dose curve; as a rule, active = well fitted cell-killing curve with a large enough effect in the repeat runs; inconclusive = weak or mixed curves, or effect the other way; inactive = flat fitted curve, though single readings scatter.

Test: qHTS assay to identify small molecule agonists of the constitutive androstane receptor (CAR) signaling pathway - cell viability counter screen (AID 1224836); note: nearly all actives have a fitted effect of over 45% in size
Details: HepG2-CYP2B6-hCAR viability, CellTiter-Fluor, 23 h, PK11195 added to every well; series mostly up to 92.4 µM; viability change, negative = cytotoxic: at the top concentration
Source text: U.S. Tox21 Program National Center for Advancing Translational Sciences [NCATS] NIH Chemical Genomics Center [NCGC] U.S. Environmental Protection Agency [EPA] National Institutes of Environmental Health Sciences [NIEHS] National Toxicology Program [NTP] U.S. Food and Drug Administration [FDA] Tox21 Assay Overview: The constitutive androstane receptor (CAR) is a nuclear receptor which regulates multiple drug metabolizing enzymes (DMEs) and transporters. Activating CAR will generally increase the transcription and subsequent translation of CYP2B6 and CYP3A4. These two DMEs represent about 50% of the drug metabolizing potential in the body. […] Recently, there have also been studies performed indicating CARs role in energy metabolism and cancer therapy. Therefore, inducing CARs activity could have a potential effect on diabetes and cancer. Identifying environmental toxins and compounds which modulate CAR, through the use of the Tox21 10K compound collection, will be an important step in determining the toxicity and potential therapeutic effects these factors will have on the human body. To differentiate true CAR agonists from cytotoxic substances, the assay is multiplexed with a cell viability assay.
Tox21 Assay Protocol Summary: A double-stable (hCAR and CYP2B6-2.2kb) transfected cell line, derived from human hepatoma (HepG2) cells, was utilized for the duration of the quantitative high-throughput screens. The HepG2-CYP2B6-hCAR cells were dispensed at 2500 cells/4 uL/well in 1536-well white solid bottom plates using a Multidrop Combi. After the assay plates were incubated at 37 C/5% CO2 for 4 hrs, 23 nL of compounds at 15 concentrations (from 5-48 columns) or positive control (from 1 to 4 columns) were transferred to the assay plates using a Pintool station. One uL of PK11195 (final concentration = 0.75 uM) was added, using a Flying Reagent Dispenser, inside each well. After a 23 hr incubation period at 37 C/5% CO2, 1 uL of CellTiter-Fluor reagent was added into each well of the assay plates using a Flying Reagent Dispenser. The fluorescence intensity in the plates was then measured using a ViewLux plate reader.
% is set by controls: 0 for no effect and ±100 for the full control effect.

Row | Compound | viability change, negative = cytotoxic
1 | O=C(O)C(=O)Cc1ccccc1 | 7.83% (inactive)
2 | CC(=O)/C=C/C1C(C)=CCC(C)C1(C)C (stereo not given) | 1.25% (inactive)
3 | O=C(OCC1(COC(=O)c2cccnc2)CCCC(COC(=O)c2cccnc2)(COC(=O)c2cccnc2)C1O)c1cccnc1 | 1.1% [at 42.5 µM] (inactive)
4 | CC[C@H](C)C(=O)O[C@H]1C[C@H](O)C=C2C=C[C@H](C)[C@H](CC[C@@H](O)C[C@@H](O)CC(=O)O)[C@H]21 | -11.4% (inactive)
5 | CC(=O)NCCCCCC(=O)O | -0.218% [at 42.5 µM] (inactive)
6 | CCC(C)NC(N)=O (stereo not given) | 7.23% (inactive)
7 | CCNC(=O)C1CC(C)CCC1C(C)C (stereo not given) | 2.63% (inactive)
8 | C[C@@H](Oc1ccc(CNC(=O)c2cccnc2Oc2ccc3c(c2)OCO3)c(F)c1)C(=O)O | 2.19% (inactive)
9 | Cc1ccc2ccc(Cl)cc2n1 | 7.88% [at 42.5 µM] (inactive)
10 | C=COCCOCCOCCOC=C | -0.0936% (inactive)
11 | CC(C)CCCCOC(=O)c1ccccc1C(=O)OCCCCC(C)C | -1.92% (inactive)
12 | Cc1cccc2nccnc12 | 2.67% (inactive)
13 | CO[C@@H]1[C@@H](OC(N)=O)[C@@H](O)[C@H](Oc2ccc3c(O)c(NC(=O)c4ccc(O)c(CC=C(C)C)c4)c(=O)oc3c2C)OC1(C)C | -4.89% [at 42.5 µM] (inactive)
14 | CCOC(=O)/C=C/c1ccccc1 | -0.522% (inactive)
15 | Cc1cc2cc3c(C)cc(=O)oc3c(C)c2o1 | 4.14% [at 42.5 µM] (inactive)
16 | CCCCCCCCC1CCC(=O)O1 (stereo not given) | 2.69% (inactive)
17 | COc1nccnc1NS(=O)(=O)c1ccc(N)cc1 | 2.56% [at 42.5 µM] (inactive)
18 | Cc1cccc(C)c1NC(=O)c1ccccc1C(=O)O | 5.67% [at 42.5 µM] (inactive)
19 | COC(=O)c1ccccc1C(=O)c1ccc(OCCN2CCCCC2)cc1 | -1.32% [at 42.5 µM] (inactive)
20 | CC(=O)NCc1c(I)c(NC(C)=O)c(I)c(C(=O)O)c1I | -2.42% [at 42.5 µM] (inactive)

Row | Compound | viability change, negative = cytotoxic
21 | O=C(O)c1ccc(Cl)cc1Cl | 5.59% (inactive)
22 | COc1cc2c(cc1OC)[C@@H]1CC(=O)[C@@H](CC(C)C)CN1CC2 | 1.68% [at 42.5 µM] (inactive)
23 | CC(C(=O)O)c1ccc2c(c1)CC(=O)c1ccccc1S2 (stereo not given) | -0.422% [at 42.5 µM] (inactive)
24 | Cc1cccc(C)c1OCC(C)N (stereo not given) | 2.12% [at 42.5 µM] (inactive)
25 | O=C1c2ccccc2C(=O)c2cc(S(=O)(=O)O)ccc21 | -0.633% (inactive)
26 | C[C@@H](O)[C@H]1C(=O)N2C(C(=O)O)=C(SCCN=CN)C[C@H]12 | 0.938% [at 42.5 µM] (inactive)
27 | CC(CN)CC(C)(C)CCN (stereo not given) | -21.7% [at 240 µM] (inactive)
28 | CC(C)C(=O)OCc1cccc(OC(=O)[C@@H]2N3C(=O)[C@@H](NC(=O)Cc4ccccc4)[C@H]3SC2(C)C)c1 | -0.871% [at 42.5 µM] (inactive)
29 | CCCOC(OCCC)OCCC | 2.23% (inactive)
30 | CCCCCCCC/C=C\CCCCCCCC(=O)OCCCC | -5.62% [at 19 µM] (inactive)
31 | COC(=O)C1CC(=O)C(C(=O)OC)CC1=O (stereo not given) | 10.3% [at 8.39 µM] (inactive)
32 | OCCC(F)(F)C(F)(F)C(F)(F)C(F)(F)C(F)(F)C(F)(F)C(F)(F)C(F)(F)F | 4.44% (inactive)
33 | COCCc1ccc(OCC2CO2)cc1 (stereo not given) | -4.6% [at 42.5 µM] (inactive)
34 | CCOC(=O)[C@H](CCc1ccccc1)N[C@@H](C)C(=O)N1C(=O)N(C)C[C@H]1C(=O)O | -2.99% [at 42.5 µM] (inactive)
35 | CCCCNc1ccc(C(=O)OCCN(C)C)cc1 | -11.3% [at 42.5 µM] (inactive)
36 | O=S(O)(O)=S | 1.44% [at 8.39 µM] (inactive)
37 | OCCCCC(O)CO (stereo not given) | 0.35% (inactive)
38 | CC(C)CC(=O)O | -3.61% (inactive)
39 | CCCCCCCCOS(=O)(=O)O | 4.15% (inactive)
40 | C[C@H](N)[C@H](O)c1cccc(O)c1 | -0.764% [at 42.5 µM] (inactive)
